Source: PubChem BioAssay AID1458 (National Center for Advancing Translational Sciences (NCATS), 2008)
About 5,900 (2.8%) of roughly 210,000 compounds were called active. About 5% were inconclusive and are not listed. The call rests on the fitted dose curve; in most records, active means well fitted activation curve with a large enough effect; inconclusive means small, poorly fitted or top-dose-only effect; inactive means no such curve, though single readings can be large or run the other way. What follows is part of a selection rich in actives, with near analogues and random picks from the rest. Entries that show only a call come without a potency.

Experiment: qHTS Assay for Enhancers of SMN2 Splice Variant Expression; further: nearly all actives have a fitted effect of over 55% in size
Details: HEK293 SMN2-luciferase splicing reporter, luminescence, 30-36 h; series mostly up to 46.1 µM
Excerpt: NIH Chemical Genomics Center [NCGC] NIH Molecular Libraries Probe Production centers Network [MLPCN] MLPCN Grant: R03 MH084179-01 Assay Submitter (PI): Elliot Androphy NCGC Assay Overview: Spinal muscular atrophy (SMA) is caused by insufficient levels of the survival motor neuron protein SMN. The SMN locus on chromosome 5q13 contains two inverted copies of SMN called SMN1 and SMN2 which are 99% identical at the amino acid level. SMN1 is a fully functional protein and SMN2 skips exon 7 90% of the time. Skipping of exon 7 produces non-functional protein product. 10% of the SMN2 protein includes exon 7 and is fully functional. In the SMA disease state, mutations in the SMN1 locus are the cause of the disease state. Because only 10% of SMN2 is of the fully functional form, it is not sufficient to overcome the deficiency produced by the loss of the SMN1 product. A therapy that either increase the amount of SMN2 product made or to increase the inclusion of exon 7 has been proposed for the treatment of SMA. We have designed an assay to identify small molecules that can increase the amount of functional SMN2 product by appending a luciferase reporter gene after the native SMN2 gene, such that inclusion of exon 7 in the expressed product places the luciferase sequence in frame, thus generating functional luciferase enzyme.
NCGC Assay Protocol Summary: This screen utilizes a luciferase reporter gene assay, combining the promoter and splicing based cassettes in tandem with the major portion of the native SMN2 cDNA, and then transfected into HEK293 cells. Compounds that increase luciferase signal presumably enhance expression of the functional SMN2 splice variant. Passaging media contained DMEM w/ glutamax (+phenol red) 10% FCS, 1x pen/strep, 200 ug/ml hygro, 1x sodium pyruvate. Assay media contained DMEM w/ glutamax (-phenol red) 10% FCS, 1x pen strep, 1x pyruvate Sequence, Parameter, Value, Description (1) Cells, […], 2000 cells/well, 1536 TC treated White solid bottom plate (2) Time, 10-12 hours, 37C 5% CO2 (3) Compound, 23 nl, MLSMR Library (4) Control Compound, 23 nL, Sodium butyrate st 4.5mM (final) conc (5) Time, 30-36 hours, 37C 5% CO2 (6) Reagent, 3 ul, One Glo (TM) from Promega (7) Time, 5-15 minutes, Room temp (8) Detector, Viewlux: luminescent read, 60 second integration, high speed 2x binning Keywords: Spinal muscular atrophy, SMA, SMN2, high throughput screening, MLSMR, MLPCN, NIH Roadmap, qHTS and NCGC
Potency means the concentration at half of the fitted maximal effect.

Compound | Potency
O=C1CC(c2nnc(Cc3ccc(Cl)cc3)o2)CN1c1ccccc1 (configuration not stated) | inactive
OCCNc1nc2ccccc2[nH]1 | inactive
C=C(C)CSc1nnc(-c2ccc(C)cc2)n1N | 8.91 µM (active)
CCCN(CCC)c1ccc(C(O)c2nnc(-c3ccccc3)o2)cc1 (configuration not stated) | inactive
Cc1c(C(=O)NCc2ccccc2Br)oc2ccc3c(c12)C(=O)CC(C)(C)O3 | inactive
CNc1nc(Nc2ccc(C)c(Cl)c2)nc(N)c1[N+](=O)[O-] | 11.2 µM (active)
Cc1ccc(-n2c3nc(=O)[nH]c(=O)c-3cc3c(Cl)cccc32)cc1 | inactive
CC(C)N1CCC(NC(=O)Nc2ccccc2)CC1 | inactive
Cc1c(NS(=O)(=O)c2ccc(Cl)cc2)c(=O)n(-c2ccccc2)n1C | inactive
O=C(Nc1ccc2oc(-c3ccccc3F)nc2c1)c1ccco1 | 11.2 µM (active)
CCc1cccc(NC(=O)CSc2nccn2C)c1 | inactive
O=C(NCc1cccs1)c1ccc2c(c1)ncn2C1CCCC1 | inactive
COc1cccc2sc(N(CCCN(C)C)C(=O)C(c3ccccc3)c3ccccc3)nc12 | inactive
COc1ccc(-c2cc(-c3ccc(F)cc3)nc3c2COc2ccccc2-3)cc1 | inactive
Cn1c(=O)c(C(=O)O)nn(-c2ccccc2)c1=O | inactive
O=C1CCN(C(=S)NCCc2ccccc2)CC1 | inactive
COc1ccc(/C=N/S(=O)(=O)c2ccccc2)cc1OC | inactive
O=C(C1CCCN(S(=O)(=O)c2cccc3nonc23)C1)N1CCN(c2ccccc2F)CC1 (configuration not stated) | inactive
C(=N\Nc1ccc2ccccc2n1)/c1ccc2c(c1)OCO2 | inactive
COc1ccccc1CNC(=O)c1ccc(NC(=O)N2CC(C)Sc3ccccc32)cc1 (configuration not stated) | inactive
Cc1cc(-c2ccccc2)n2nc(C)c(-c3ccccc3)c2n1 | inactive
CCc1nn(CC(=O)N2CCN(c3ccc(Cl)cc3)CC2)c(=O)c2cc3occc3n12 | inactive
O=C(Nc1cccc2ccccc12)c1onc2c1CCCC2 | inactive

Compound | Potency
COc1cccc(CNC(=O)C(NS(=O)(=O)c2ccc3nc(C)sc3c2)C(C)C)c1 (configuration not stated) | inactive
Cc1cccn2c(=O)c3cc(C(=O)NC(C)c4ccccc4)c(=N)n(CCCO)c3nc12 (configuration not stated) | inactive
O=c1c(-c2ccccc2)coc2cc(O)ccc12 | 22.4 µM (active)
COc1cccc2sc(NNC(=O)c3nc4ccccc4s3)nc12 | inactive
Cc1ccccc1NC(=O)Cn1c(=O)n(CCCCC(=O)NCc2ccccc2Cl)c(=O)c2ccccc21 | inactive
COc1ccc(-c2csc(NC(=O)COC(=O)Cc3ccc(Cl)cc3Cl)n2)cc1 | 11.2 µM (active)
COc1ccc(NC(=O)CSC2=Nc3ccccc3C3=NC(CC(=O)NCc4ccccc4OC)C(=O)N23)cc1Cl (configuration not stated) | inactive
O=C(OCc1ccc([N+](=O)[O-])cc1)c1ccccn1 | inactive
CCCCOc1ccc(C(=O)NCc2ccco2)cc1 | inactive
COc1cc2[nH]c(=O)n(Cc3ccc(C(=O)NCc4ccc(C)cc4)cc3)c(=O)c2cc1OC | inactive
COc1ccc(OC)c(Nc2nc(-c3ccc(O)c(O)c3)cs2)c1 | 17.8 µM (active)
Brc1ccc(-c2nnc(-c3ccccc3)o2)o1 | 14.1 µM (active)
CCc1cc2c(cc3c(=O)n(CC(=O)N4CCN(c5cc(Cl)ccc5C)CC4)nc(CC)n32)s1 | inactive
CCNS(=O)(=O)c1cc(-c2nnc(Nc3cccc(C(F)(F)F)c3)c3ccccc23)ccc1C | inactive
COc1ccccc1-c1noc(CSc2nnc(-c3ccccc3)n2-c2ccc(C)c(C)c2)n1 | inactive
O=Cc1ccc(OCc2cn3ccccc3n2)cc1 | 11.2 µM (active)
COc1cccc(-c2cc(C(=O)N3CCN(c4ccccc4OC)CC3)no2)c1 | inactive
CC(C)CNC(=O)C(=O)Nc1ccc(N(C)C)cc1 | 11.2 µM (active)
Cc1cc(C)c2nc(NC(=O)C3CCCO3)sc2c1 (configuration not stated) | 12.6 µM (active)
Cc1ccc(-c2noc(CC(c3ccccc3)c3ccccc3)n2)cc1 | inactive
Cc1ccc(CN(C(=O)COc2ccc(Cl)cc2C)C2CCS(=O)(=O)C2)o1 (configuration not stated) | inactive
Cc1nc2nc(NCc3cccc(Br)c3)[nH]n2c(=O)c1Cc1ccccc1 | inactive
Cc1occc1C(=O)Nc1nnc(C2CCCCC2)s1 | inactive

Compound | Potency
CCN1CCN(c2cc(C)c3cc(NC(=O)c4cc(Cl)ccc4OC)ccc3n2)CC1 | inactive
O=C(C1CC1)N1CCc2cc(Br)cc(S(=O)(=O)N3CCN(c4ccccc4F)CC3)c21 | inactive
Cc1ccc(NC(=O)NC(C)c2c(-n3cccc3)sc(C)c2C)c(C)c1 (configuration not stated) | inactive
COc1cc(OC)cc(C(=O)OCC(=O)Nc2ccc(F)cc2F)c1 | inactive
CCOC(=O)c1c(-c2ccc(OC)cc2)oc2ccc(OCc3ccc(C(=O)OC)cc3)cc12 | inactive
O=c1cc(COc2cccc(C(F)(F)F)c2)nc2sc3c(n12)CCCC3 | inactive
O=C(NC1=NCCS1)c1ccc(Cl)s1 | 15.8 µM (active)
COc1ccc(/C=C/C(=O)Nc2ccc(C34CC5CC(CC(O)(C5)C3)C4)cc2)cc1OC | 12.6 µM (active)
CCOC(=O)c1ccc(NC2Nc3cc(C)nn3S2)cc1 (configuration not stated) | inactive
CCOc1ccccc1NC(=O)CCS(=O)(=O)c1cccc2nsnc12 | inactive
Cc1cccc(NC(=O)c2cc(N3C(=O)CCC3=O)ccc2Cl)n1 | inactive
COc1ccccc1NC(=O)/C=C/C(N)=O | inactive
COc1ccc(C(CC(=O)O)NC(=O)Cc2ccccc2)cc1 (configuration not stated) | inactive
CCOC(=O)c1c(NC(=O)Cc2coc3ccc(CC)cc23)sc2c1CCC2 | inactive
O=C(CSc1ccc(-c2cccs2)nn1)Nc1ccccc1F | inactive
CCOc1ccc(NC(=O)CC2C(=O)N(c3cccc(OC)c3)C(=O)N2C2CCCCC2)cc1 (configuration not stated) | inactive
COc1ccc(-c2cn3ccsc3n2)cc1 | 15.8 µM (active)
O=C(Nc1cccnc1Cl)c1cc(-c2cccc(Cl)c2)on1 | inactive
Cc1ccc(Cc2nc(-c3cccc(C)c3)no2)cc1 | 11.2 µM (active)
O=C(O)c1ccc(NC(=O)C2CCCCC2)cc1 | inactive
CS(=O)(=O)n1nc(-c2ccccc2)nc1NCc1ccco1 | inactive
